We go through 52 molecules from paper PMC4336329 (PLoS ONE, 2015).

Screen size: about 310,000 compounds; about 14,000 (4.5%) showed an effect of 50% or more. The effect is printed as a negative number. The list comes from a sample in which strong results are over-represented; it also holds similar structures and randomly drawn compounds.
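Note: peak tail current of the secondary pulse compared with the same well before compound.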

This experiment deals with human ether-à-go-go-related gene (hERG) potassium channel (human, UniProt Q12809). The experiment can be described thus: primary screen, population patch clamp on CHO cells stably expressing hERG; higher = less effect of the substance.
human ether-à-go-go-related gene (hERG) potassium channel, sequence (Q12809 whole entry, looked up): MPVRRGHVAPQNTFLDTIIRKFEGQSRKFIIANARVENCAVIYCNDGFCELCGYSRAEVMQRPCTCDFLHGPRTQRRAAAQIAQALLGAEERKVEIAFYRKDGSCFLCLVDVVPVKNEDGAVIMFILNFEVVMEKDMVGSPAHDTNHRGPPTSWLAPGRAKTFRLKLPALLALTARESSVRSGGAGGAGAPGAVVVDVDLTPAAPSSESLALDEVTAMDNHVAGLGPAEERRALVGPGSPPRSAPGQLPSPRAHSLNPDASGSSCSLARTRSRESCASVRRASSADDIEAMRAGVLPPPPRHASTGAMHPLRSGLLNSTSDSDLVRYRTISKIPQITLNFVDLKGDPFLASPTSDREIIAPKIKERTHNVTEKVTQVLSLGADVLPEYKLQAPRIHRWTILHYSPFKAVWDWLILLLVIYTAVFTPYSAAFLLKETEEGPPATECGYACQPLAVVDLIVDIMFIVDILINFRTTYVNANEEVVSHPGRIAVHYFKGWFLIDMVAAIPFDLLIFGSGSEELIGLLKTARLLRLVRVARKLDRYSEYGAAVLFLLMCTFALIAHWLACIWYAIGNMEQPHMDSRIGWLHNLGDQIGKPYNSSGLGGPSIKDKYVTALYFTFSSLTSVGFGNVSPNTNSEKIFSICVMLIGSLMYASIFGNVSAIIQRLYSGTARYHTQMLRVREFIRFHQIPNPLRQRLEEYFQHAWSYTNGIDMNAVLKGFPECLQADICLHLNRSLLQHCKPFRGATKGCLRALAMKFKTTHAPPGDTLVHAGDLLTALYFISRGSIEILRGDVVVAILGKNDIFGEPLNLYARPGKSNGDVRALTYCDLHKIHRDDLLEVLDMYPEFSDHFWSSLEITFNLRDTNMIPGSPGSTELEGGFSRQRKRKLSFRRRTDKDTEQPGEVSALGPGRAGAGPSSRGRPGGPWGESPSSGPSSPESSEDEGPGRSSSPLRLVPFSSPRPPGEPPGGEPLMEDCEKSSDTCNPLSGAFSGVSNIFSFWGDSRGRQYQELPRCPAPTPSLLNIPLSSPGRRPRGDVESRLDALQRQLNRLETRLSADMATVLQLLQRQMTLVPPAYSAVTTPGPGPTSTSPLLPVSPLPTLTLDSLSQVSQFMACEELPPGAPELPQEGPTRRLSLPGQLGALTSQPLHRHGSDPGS
As for `Cc1ccc2cccnc2c1NC(=S)NC(=O)c1ccccc1`, the “hERG current change (%, negative = inhibition) at 10uM” value was 17%.
To `O=c1[nH]nc(CNc2ccc(O)cc2)c2ccccc12` belongs -6.61%; to `[Cl-].c1ccc(C[n+]2cccc3c4ccccc4ccc32)cc1`, -15%; to `COc1ccccc1Cn1c(=O)c2ccccc2n2c(SCc3csc(C)n3)nnc12`, -6.34%.
The value for `Cc1ccc(C2NC(=O)NC3=C2CCc2ccccc23)cc1` (stereo not shown) was 2.59%; that for `CN(C)S(=O)(=O)c1cccc(NC(=O)COC(=O)c2cc(=O)c3ccccc3o2)c1` was 11.3%; that for `O=C(CN1CCN(c2ccc([N+](=O)[O-])cc2)CC1)c1ccccc1` was -75%.
The value for `C#CCSc1nnnn1-c1cccc(Cl)c1` was -9.19%.
On to `NNc1nnnc2c1sc1nc(N3CCOCC3)c3c(c12)CCCC3`, for which the “hERG current change (%, negative = inhibition) at 10uM” value was 5.3%.
The value for `COc1cccc(CN2CCN(CCc3ccccc3)C(CCO)C2)c1OC` (stereo not shown) was -34.8%.
On to `O=C(NCCN1CCN(C(=O)c2cccs2)CC1)C(=O)Nc1ccc(Br)cc1`, for which the “hERG current change (%, negative = inhibition) at 10uM” value is on record as -73.7%.
To `COc1cc(Cl)c(CN2CCCC(CO)(Cc3cccc(Cl)c3)C2)cc1OC` (stereo not shown) belongs -45.6%; to `COc1ccc(/C(N)=N/OC(=O)c2ccc(OC)c([N+](=O)[O-])c2)cc1OC`, -65%; to `COc1ccc(CNC(=O)CN(C(=O)c2csnn2)c2cccc3c2CCCC3)cc1`, -14.9%.
Regarding `Cc1nn(CC(=O)NCCCN2CC(C)CC(C)C2)c(=O)c2cccn12` (stereo not shown), the “hERG current change (%, negative = inhibition) at 10uM” value amounted to 12.9%.
To `COc1cccc(OCC(O)CN2C(C)CCCC2C)c1.Cl` (stereo not shown) belongs 10.8%; to `COc1ccccc1C(CNC(=O)CNC(=O)c1ccc(C)c(C)c1)N1CCCC1` (stereo not shown), -6.27%; to `C=CCn1cc(C(=O)NCCOC)c(=O)c2cc(S(=O)(=O)N(CC)CC)ccc21`, -13.9%.
The value for `O=C1CN(C(=O)CN2CCCCC2)C(c2ccccc2)c2cc(Br)ccc2N1` (stereo not shown) was -66.5%.
Regarding `CC1CCN(C(=O)c2ccc(CS(=O)(=O)Cc3ccccc3)cc2)CC1`, the “hERG current change (%, negative = inhibition) at 10uM” value is reported as -33.6%.
The value for `C/C(=C\c1ccccc1)CN1CCN(C)CC1` was 16.2%; that for `COc1cccc(NC(=S)N2CCN(C/C=C/c3ccccc3)CC2)c1` was -44.7%.
To `CC(Cc1ccccc1)NC(=O)/C=C/c1ccc(Cl)cc1` (stereo not shown) belongs -11.7%.
The value for `OCCNc1nc(C2CC2)nc2c1nnn2Cc1ccccc1Cl` was -0.392%; that for `Cc1ccc2[nH]c3c(c2c1)CN(C(=O)CN(C)CC1OCCO1)CC3` was 12.7%; that for `Cc1cc(NC(=O)COc2cccc(Oc3ccccc3)c2)no1` was 13.5%.
In the case of `O=C(CCS(=O)(=O)c1cccc2nsnc12)N1CCN(c2ccccc2F)CC1`, the “hERG current change (%, negative = inhibition) at 10uM” value is given as -30.3%.
Consider `COC(=O)C1=C(N)Oc2cc(C)[nH]c(=O)c2C1c1ccccc1OC` (stereo not shown), for which the “hERG current change (%, negative = inhibition) at 10uM” value is 9.48%.
Consider `O=C(CN1CCN(c2ccc([N+](=O)[O-])cc2)CC1)Nc1nccs1`, for which the “hERG current change (%, negative = inhibition) at 10uM” value is on record as -65.6%.
Regarding `CCN(CC)C(=O)C1CCN(Cc2cn(C)nc2-c2ccc(Oc3ccccc3)cc2)CC1`, the “hERG current change (%, negative = inhibition) at 10uM” value is reported as -46.9%.
To `COc1ccc(S(=O)(=O)N2CCN(C/C=C/c3ccccc3)CC2)cc1F` belongs -30.1%.
The value for `CCC(C)NCCOCCOc1ccc(Cl)cc1Br.O=C(O)C(=O)O` (stereo not shown) was -51.1%; that for `COc1ccc(-c2[nH]ncc2CN2CCCOc3c(cccc3OC)C2)c(OC)c1` was -48%; that for `COc1cc(C(=O)OCC(=O)N2CCOCC2)c([N+](=O)[O-])cc1OC` was 14.5%.
To `Cc1cc(C)n(CCOc2ccc(Br)cc2)n1` belongs 1.08%; to `CN(C)CCCN(C(=O)c1ccc(S(=O)(=O)N2CCc3ccccc3C2)cc1)c1nc2c(F)cccc2s1.Cl`, 4.85%; to `COc1ccc(Br)cc1CN1CCN(CCO)CC1`, -0.9%.
With `Cc1nc2c(sc3nc4c(cc32)COC(C)(C)C4)c(=O)n1Cc1ccccc1`, the “hERG current change (%, negative = inhibition) at 10uM” value is given as -10.6%.
As for `CSc1ccc(CN2CCN(C3CCCC3)C(CCO)C2)cc1` (stereo not shown), the “hERG current change (%, negative = inhibition) at 10uM” value is -53.8%.
To `CCCCCc1cc(=O)oc2c(C(CCN3CCCC(C)C3)c3cc(OC)c(OC)c(OC)c3)c(OC)cc(OC)c12` (stereo not shown) belongs -64.4%.
The value for `CN(Cc1ccccc1)C1CCCN(C(=O)c2ccc(Cl)s2)C1` (stereo not shown) was -30.4%; that for `COc1ccc(C2SCCN2S(=O)(=O)c2ccccc2)cc1` (stereo not shown) was -4.42%; that for `CCn1c(=O)c(C(=O)CN2CCN(Cc3ccc4c(c3)OCO4)CC2)c(N)n(Cc2ccccc2)c1=O` was -72%.
To `COc1ccc(Cl)cc1-n1c(C)cc(C=O)c1C` belongs 4.29%.
Turning to `O=C(CN1CCN(Cc2ccccc2)CC1)Nc1cccc(S(=O)(=O)N2CCCCCC2)c1`, the “hERG current change (%, negative = inhibition) at 10uM” value is given as -76.3%.
To `COc1cccc(-c2csc(NNC(=O)c3cccs3)n2)c1` belongs -2.17%; to `Cc1ccc(C(=O)NCC(c2ccco2)N2CCc3ccccc32)cc1` (stereo not shown), -13%.
To `CCOC(=O)N1CCN(C(=O)C2CCCN(Cc3nc(-c4ccc(Cl)cc4)oc3C)C2)CC1` (stereo not shown) belongs -70.9%; to `CCC(c1nnnn1CCc1ccccc1)N1CCN(C(=O)c2ccco2)CC1.Cl` (stereo not shown), -28%.
To `O=c1c2ccccc2c(=O)n(-c2ccccc2)n1CCCCBr` belongs -63.5%; to `CCS(=O)(=O)c1ccc2oc(Nc3ccc(OC)c(OC)c3)nc2c1`, 8.05%; to `Cc1ccc(-c2nn(-c3cccc(F)c3)cc2CNCCc2ccncc2)o1`, -53.6%.
